Results filed as inconclusive are left out. The source made the active and inactive calls. The call rests on the fitted dose curve; in most records, active means well fitted curve in the direction sought with a large enough effect; inconclusive means small, poorly fitted or top-dose-only effect, or another doubt; inactive means no such curve, though single readings can be large; an effect the other way counts as inactive or inconclusive.
Assays:
[1] = Quantitative High-Throughput drug screen in 47 multiple myeloma cell lines against the NCATS MIPE library collection: KMS12PE_JCRB cell viability assay (AID 1918972); further: nearly all actives have a fitted effect of over 30% in size; further: potency means the concentration at half of the fitted maximal effect
Method in brief: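 qHTS of the MIPE 4.0 collection: 500 myeloma cells/well, 48 h drug exposure at 37C in 5% CO2, then CellTiter-Glo for 5 min at room temperature before luminescence reading.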

[2] = Quantitative High-Throughput drug screen in 47 multiple myeloma cell lines against the NCATS MIPE library collection: KMS26_JCRB cell viability assay (AID 1918975); further: nearly all actives have a fitted effect of over 45% in size; further: potency means the concentration at half of the fitted maximal effect
Method in brief: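 We plated 500 myeloma cells per well, pinned in MIPE 4.0 compounds, and incubated for 48 hours at 37C. ATP was then quantified with CellTiter-Glo, with DMSO and media-only wells defining 100% and 0%.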

[3] = Quantitative High-Throughput drug screen in 47 multiple myeloma cell lines against the NCATS MIPE library collection: NCIH929_DSMZ cell viability assay (AID 1918978); further: nearly all actives have a fitted effect of over 35% in size; further: potency means the concentration at half of the fitted maximal effect
Method in brief: (§1)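 Viability after 48 h drug exposure was measured as ATP-dependent luminescence. Cells, 500 per well, sat at 37 °C under 5% CO2; DMSO wells set 100%, media-only wells 0%.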

[4] = Quantitative High-Throughput drug screen in 47 multiple myeloma cell lines against the NCATS MIPE library collection: OCIMY1_PLB cell viability assay (AID 1918979); further: nearly all actives have a fitted effect of over 35% in size
Method in brief: as §1

[5] = Quantitative High-Throughput drug screen in 47 multiple myeloma cell lines against the NCATS MIPE library collection: MM1R_ATCC cell viability assay (AID 1918981); further: nearly all actives have a fitted effect of over 35% in size; further: potency means the concentration at half of the fitted maximal effect
Method in brief: as §1

[6] = Quantitative High-Throughput drug screen in 47 multiple myeloma cell lines against the NCATS MIPE library collection: LP1_DSMZ cell viability assay (AID 1918982); further: nearly all actives have a fitted effect of over 35% in size; further: potency means the concentration at half of the fitted maximal effect
Method in brief: as §1

[7] = Quantitative High-Throughput drug screen in 47 multiple myeloma cell lines against the NCATS MIPE library collection: KMS34_JCRB cell viability assay (AID 1918985); further: nearly all actives have a fitted effect of over 40% in size; further: potency means the concentration at half of the fitted maximal effect
Method in brief: as §1

[8] = Quantitative High-Throughput drug screen in 47 multiple myeloma cell lines against the NCATS MIPE library collection: OCIMY5_PLB cell viability assay (AID 1918988); further: nearly all actives have a fitted effect of over 65% in size; further: potency means the concentration at half of the fitted maximal effect
Method in brief: as §1

[9] = Quantitative High-Throughput drug screen in 47 multiple myeloma cell lines against the NCATS MIPE library collection: XG6_PLB cell viability assay (AID 1919865); further: nearly all actives have a fitted effect of over 40% in size; further: potency means the concentration at half of the fitted maximal effect
Method in brief: as §1

[10] = Quantitative High-Throughput drug screen in 47 multiple myeloma cell lines against the NCATS MIPE library collection: KMS20_JCRB cell viability assay (AID 1918973); further: nearly all actives have a fitted effect of over 45% in size; further: potency means the concentration at half of the fitted maximal effect
Method in brief: (§2)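 Luminescent ATP measurement with CellTiter-Glo gives viability, scaled between DMSO-only wells (100%) and media-only wells (0%). Cells, 500 per well, faced library compounds for 48 hours at 37C.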

[11] = Quantitative High-Throughput drug screen in 47 multiple myeloma cell lines against the NCATS MIPE library collection: MMM1_PLB cell viability assay (AID 1918976); further: nearly all actives have a fitted effect of over 35% in size; further: potency means the concentration at half of the fitted maximal effect
Method in brief: as §1

[12] = Quantitative High-Throughput drug screen in 47 multiple myeloma cell lines against the NCATS MIPE library collection: MOLP8_DSMZ cell viability assay (AID 1918977); further: nearly all actives have a fitted effect of over 45% in size; further: potency means the concentration at half of the fitted maximal effect
Method in brief: as §1

[13] = Quantitative High-Throughput drug screen in 47 multiple myeloma cell lines against the NCATS MIPE library collection: KMS28PE_JCRB cell viability assay (AID 1918983); further: nearly all actives have a fitted effect of over 35% in size; further: potency means the concentration at half of the fitted maximal effect
Method in brief: as §1

[14] = Quantitative High-Throughput drug screen in 47 multiple myeloma cell lines against the NCATS MIPE library collection: OCIMY7_PLB cell viability assay (AID 1918987); further: potency means the concentration at half of the fitted maximal effect; nearly all actives have a fitted effect of over 65% in size
Method in brief: as §1

[15] = Quantitative High-Throughput drug screen in 47 multiple myeloma cell lines against the NCATS MIPE library collection: OPM1_PLB cell viability assay (AID 1918989); further: nearly all actives have a fitted effect of over 40% in size; further: potency means the concentration at half of the fitted maximal effect
Method in brief: as §1

[16] = Quantitative High-Throughput drug screen in 47 multiple myeloma cell lines against the NCATS MIPE library collection: SKMM1_PLB cell viability assay (AID 1919863); conditions: SKMM1 myeloma viability, CellTiter-Glo ATP, 48 h; viability: active compounds read low; further: nearly all actives have a fitted effect of over 35% in size; further: potency means the concentration at half of the fitted maximal effect
Method in brief: as §1

[17] = Quantitative High-Throughput drug screen in 47 multiple myeloma cell lines against the NCATS MIPE library collection: U266_ATCC cell viability assay (AID 1919864); further: nearly all actives have a fitted effect of over 35% in size; further: potency means the concentration at half of the fitted maximal effect
Method in brief: as §1

[18] = Quantitative High-Throughput drug screen in 47 multiple myeloma cell lines against the NCATS MIPE library collection: MM1S_ATCC cell viability assay (AID 1918980); further: nearly all actives have a fitted effect of over 45% in size; further: potency means the concentration at half of the fitted maximal effect
Method in brief: as §1

[19] = Quantitative High-Throughput drug screen in 47 multiple myeloma cell lines against the NCATS MIPE library collection: KMS21BM_JCRB cell viability assay (AID 1918974); conditions: ATP luminescence, 48 h; viability: at 45.8 µM (top of the series) unless noted; further: potency means the concentration at half of the fitted maximal effect
Method in brief: as §2

[20] = Quantitative High-Throughput drug screen in 47 multiple myeloma cell lines against the NCATS MIPE library collection: L363_DSMZ cell viability assay (AID 1918984); further: potency means the concentration at half of the fitted maximal effect; nearly all actives have a fitted effect of over 40% in size
Method in brief: as §1

Cc1cc(C=c2sc3nc4ccccc4n3c2=O)c(C)n1-c1ccccc1
active: Potency [2] 5.9 µM | Potency [5] 7.43 µM | Potency [7] 14.8 µM | Potency [8] 4.69 µM
inactive: Potency [1] | Potency [3] | Potency [4] | Potency [6] | Potency [9]

CCOc1cc(C(=O)Nc2ccc(Cl)c(-c3nc4ccccc4[nH]3)c2)cc(OCC)c1OCC
active: Potency [10] 1.48 µM | Potency [11] 20.9 µM | Potency [5] 13.2 µM | Potency [6] 14.8 µM | Potency [14] 0.418 µM
inactive: Potency [2] | Potency [12] | Potency [13] | Potency [7]

CNC(=O)c1ccc(C)c(-n2c(C)cc(OCc3ccc(F)cc3F)c(Br)c2=O)c1
active: Potency [1] 18.7 µM | Potency [3] 5.9 µM | Potency [15] 13.2 µM | Potency [9] 16.6 µM
inactive: viability [16] 116% | Potency [17]

O=S(=O)(N=Cc1c(O)ccc2ccccc12)c1cccs1
inactive: Potency [4] | Potency [5] | Potency [6]
active: Potency [10] 0.833 µM | Potency [2] 16.6 µM | Potency [3] 4.69 µM | Potency [18] 0.0209 µM | Potency [9] 0.0935 µM

O=c1[nH]cnc2[nH]ncc12
inactive: Potency [10] | Potency [12] | Potency [3] | Potency [5] | Potency [6] | Potency [13] | Potency [7] | Potency [17]

COc1ccc(CCN2CCN(CCCc3ccccc3)CC2)cc1OC
inactive: Potency [12] | Potency [3] | Potency [5] | Potency [13] | Potency [15] | viability [16] 104%
active: Potency [19] 3.32 µM | Potency [9] 4.69 µM

COc1ccc(C2=N[C@H](c3ccc(Cl)cc3)[C@H](c3ccc(Cl)cc3)N2C(=O)N2CCNC(=O)C2)c(OC(C)C)c1
active: Potency [2] 16.6 µM | Potency [12] 8.33 µM | Potency [3] 5.26 µM | Potency [18] 2.09 µM | Potency [5] 2.35 µM | Potency [20] 0.059 µM | Potency [14] 8.33 µM | Potency [8] 18.7 µM | Potency [16] 5.9 µM | Potency [17] 20.9 µM | Potency [9] 2.64 µM
inactive: Potency [4] | Potency [6] | Potency [13]

CCOc1cc(C=C2C(=O)N(c3ccccc3)N=C2C)cc(Cl)c1OCC(=O)OC
inactive: Potency [12] | Potency [4] | Potency [6] | viability [16] 106%
active: Potency [2] 20.9 µM | Potency [3] 2.64 µM | Potency [18] 7.43 µM | Potency [5] 23.5 µM | Potency [13] 6.62 µM | Potency [14] 3.72 µM | Potency [15] 23.5 µM

CNC(=O)c1ccc(N2C(=S)N(c3ccc(C#N)c(C(F)(F)F)c3)C(=O)C2(C)C)cc1F
inactive: Potency [2] | Potency [12] | Potency [3] | Potency [4] | Potency [5] | Potency [6] | Potency [13] | Potency [7] | Potency [8]
active: Potency [18] 18.7 µM

N=c1nc(N2CCCCC2)cc(N)n1O
inactive: Potency [1] | Potency [4] | Potency [18] | Potency [5] | Potency [6] | Potency [13] | Potency [17]
active: Potency [15] 16.6 µM | Potency [9] 23.5 µM

Cc1csc(NC(=O)c2sc3nc4c(c(C(F)(F)F)c3c2N)CCC4)n1
active: Potency [18] 13.2 µM | Potency [6] 20.9 µM | Potency [8] 20.9 µM | Potency [17] 7.43 µM
inactive: Potency [2] | Potency [11] | Potency [12] | Potency [3] | Potency [5] | Potency [9]

Cc1cnc(NC(=O)C2=C(O)c3ccccc3S(=O)(=O)N2C)s1
inactive: Potency [2] | Potency [12] | Potency [3] | Potency [4] | Potency [5] | Potency [6] | Potency [13] | Potency [7] | Potency [8] | Potency [15]

Cc1ccc(N(CC2=NCCN2)c2cccc(O)c2)cc1
active: Potency [11] 2.96 µM | Potency [18] 20.9 µM | Potency [13] 5.26 µM | Potency [20] 11.8 µM | Potency [8] 23.5 µM | Potency [15] 23.5 µM | Potency [16] 29.6 µM
inactive: Potency [10] | Potency [3] | Potency [4]

C[C@H](NC(=O)Cc1cc(F)cc(F)c1)C(=O)N[C@@H]1C(=O)N(C)c2ccccc2-c2ccccc21
active: viability [19] 138% | Potency [3] 4.69 µM | Potency [18] 9.35 µM | Potency [8] 16.6 µM | Potency [17] 16.6 µM | Potency [9] 4.69 µM
inactive: Potency [6] | Potency [13]

Cc1cccc(-c2[nH]c(C(C)(C)C)nc2-c2ccc3nccnc3c2)n1
active: Potency [1] 4.69 µM | Potency [3] 16.6 µM | Potency [5] 20.9 µM | Potency [20] 1.87 µM | Potency [9] 3.32 µM

Cn1cnc([N+](=O)[O-])c1Sc1ncnc2nc[nH]c12
inactive: Potency [12] | Potency [4] | Potency [13]
active: Potency [2] 11.8 µM | Potency [3] 16.6 µM | Potency [14] 11.8 µM | Potency [15] 4.69 µM | Potency [17] 10.5 µM

C1COC(NC(C2CC2)C2CC2)=N1
inactive: Potency [10] | Potency [2] | Potency [3] | Potency [18] | Potency [6] | Potency [13] | Potency [8]
active: Potency [15] 16.6 µM

Reference: PubChem BioAssay (NCATS)
